Screening data (PubChem)
An excerpt weighted towards active compounds, which were near 0.26% of everything screened.
TSHR antag: Antagonists of the Thyroid Stimulating Hormone Receptor: HTS campaign; Thyrotropin receptor (Homo sapiens), P16473; TSHR-expressing cells, TSH-stimulated cAMP HTRF, 2 h; hits give low values; activity change, negative = inhibition, % at 11.5 µM; actives 0.2% (n = 330,000);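 active = activity change below a set negative limit, meaning inhibition stronger than a set level, cut at about -70% in these data; inconclusive = activity change between two set negative limits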; also: % is scaled to controls: 0 for no effect and ±100 for the full control effect
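TSHR-expressing cells were treated with compounds, then stimulated with TSH at EC80 (4nM final) for 2 hours at 37 deg C. Cellular cAMP was measured by HTRF competition between lysate cAMP and cAMP-d2 for a cryptate-labelled anti-cAMP antibody.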
CBFb RUNX1 block: qHTS Assay for Compounds Blocking the Interaction Between CBF-beta and RUNX1 for the Treatment of Acute Myeloid Leukemia | Runt-related transcription factor 1 (Homo sapiens) + Core-binding factor subunit beta … | AlphaScreen CBFb-His/RUNX1-biotin binding, biochemical | Potency, µM (doses to about 59.8 µM), for inactives: at the top dose activity, negative = inhibition, hits mostly inhibitors | 230,000 tested, under 10 active; also: % of control where 0% means no effect
Target sequence (Q01196 whole entry, looked up): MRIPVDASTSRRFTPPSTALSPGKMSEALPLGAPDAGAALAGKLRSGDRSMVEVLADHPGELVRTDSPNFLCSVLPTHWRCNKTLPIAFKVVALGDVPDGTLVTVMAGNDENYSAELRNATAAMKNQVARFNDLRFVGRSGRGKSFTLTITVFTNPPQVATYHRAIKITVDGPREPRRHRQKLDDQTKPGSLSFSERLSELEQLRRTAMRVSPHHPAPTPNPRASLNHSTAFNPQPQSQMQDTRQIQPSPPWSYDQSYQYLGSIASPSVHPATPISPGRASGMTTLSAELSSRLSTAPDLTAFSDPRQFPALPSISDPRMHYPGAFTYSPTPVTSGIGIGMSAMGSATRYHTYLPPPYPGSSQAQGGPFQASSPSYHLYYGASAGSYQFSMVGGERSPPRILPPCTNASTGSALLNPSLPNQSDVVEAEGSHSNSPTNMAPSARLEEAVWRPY
Target sequence (Q13951 whole entry, looked up): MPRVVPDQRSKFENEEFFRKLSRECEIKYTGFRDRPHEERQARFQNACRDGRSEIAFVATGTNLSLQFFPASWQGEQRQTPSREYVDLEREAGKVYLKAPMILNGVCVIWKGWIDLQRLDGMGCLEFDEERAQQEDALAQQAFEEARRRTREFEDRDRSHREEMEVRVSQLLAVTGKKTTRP
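Bead-based AlphaScreen assay; binding partners His-tagged CBF-beta and biotinylated RUNX1 at 30 nM each. Compound exposure 15 min after a 20-min protein preincubation; bead step 90 min; all steps at room temperature.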
MBNL1-CUG inh: qHTS Assay for Inhibitors of MBNL1-poly(CUG) RNA binding; TR-FRET MBNL1-His/biotin-(CUG)12 binding, 665/545 ratio; Potency, µM (top dose mostly 57.5 µM), for inactives: top-dose activity change, negative = inhibition, hits mostly inhibitors; actives 0.036% (n = 280,000); active = well fitted inhibition curve with a large enough effect in the signal ratio, with a control signal flat, not every such curve was filed as active; inconclusive = small, poorly fitted or top-dose-only effect, or effect the other way, or a change in a side signal; inactive = no such curve, though single readings can be large or run the other way; the % refers to the signal ratio; also: potency is read from the fitted curve at half-maximal effect; % is scaled to controls: 0 for no effect and ±100 for the full control effect
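Inhibition of protein-RNA binding appears as loss of TR-FRET between terbium anti-His antibody on MBNL1-His and streptavidin-XL665 on biotin-(CUG)12. Activity is normalized to buffer-only and uninhibited-complex controls.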
TSG101-PTAP inh: qHTS Assay for Iinhibitors of HIV-1 Budding by Blocking the Interaction of PTAP/TSG101; AID 493005, 2010; 340,000 tested, under 10 active; Tumor susceptibility gene 101 protein (Homo sapiens), Q99816; Fluorescence polarization, FITC-PTAP peptide / Tsg101 binding; Potency, µM (titrated, usually from 115 µM), inactives show at the top dose activity change, negative = inhibition, usual class: inhibitors; active = well fitted inhibition curve with a large enough effect in the main read-out, with a control signal flat, not every such curve was filed as active; inconclusive = small, poorly fitted or top-dose-only effect, or effect the other way, or a change in a side signal; inactive = no such curve, though single readings can be large or run the other way; also: potency is read from the fitted curve at half-maximal effect; % of control where 0% means no effect
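Fluorescence anisotropy tracks displacement of a FITC-tagged PTAP peptide (50 nM) from the Tsg101 binding domain (10 uM), following a 20 min room-temperature incubation at pH 7.5.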
TCR activator: Activators of T cell receptors: qHTS campaign. primary human leukocytes, anti-CD3, IL-2 HTRF, 48 h. Potency, µM (top dose mostly 9.22 µM), for the others: at the highest dose activation of IL-2 secretion, usual class: activators. 330,000 tested, under 10 active. AID 504894, 2011; also: % of control where 0% means no effect
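TCR engagement came from a-CD3 beads alone, with compounds added to primary human leukocytes for 48 hr. Secreted IL-2 bridged europium cryptate- and d2-labelled anti-IL-2 antibodies, giving FRET emission at 665nm after 320nm excitation.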
Integrin act MD: qHTS for Activators of Integrin-Mediated Alleviation for Muscular Dystrophy; alpha7betagal myoblasts, beta-gal FDG fluorescence, 48 h; Potency, µM (doses to about 38.3 µM), for the others: at the highest dose activation, usual class: activators; actives 0.064% (n = 350,000);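 also: potency is read from the fitted curve at half-maximal effect; 100% = response of the positive control SU9516; nearly all actives have a fitted effect of over 60% in size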
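Alpha7betagal+/- myoblasts (passage 13) were plated 16-24 hr, then exposed to compounds (1:260 dilution of DMSO stock) for 48 hours at 37C. After MPER lysis, β-galactosidase reporter activity was read as FDG fluorescence (ex 480/em 540) after 30 minutes.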
MBNL1 TRFRET: qHTS Assay for Inhibitors of MBNL1-poly(CUG) RNA binding: Initial hit validation from the primary screen; Potency, µM (titrated, usually from 57.6 µM), for the others: at the top dose activity change, negative = inhibition, hits mostly inhibitors; actives 50% (n = 140); shares compounds with MBNL1-CUG inh; AID 493199, 2011; TR-FRET MBNL1-His / biotin-(CUG)12 binding, 60 min
MBNL1 AlphaScrn: qHTS Assay for Inhibitors of MBNL1-poly(CUG) RNA binding: Initial hit validation in AlphaScreen assay for MBNL1-(CUG)12 binding; shares compounds with MBNL1-CUG inh; AlphaScreen MBNL1-His / biotin-(CUG)12 binding; Potency, µM (series often up to 57.7 µM), inactives show top-dose activity, negative = inhibition, most hits filed as inhibitors; actives 30% (n = 140); AID 493205, 2011
MBNL1 HTRF CS: qHTS Assay for Inhibitors of MBNL1-poly(CUG) RNA binding: Counterscreen HTRF assay; shares compounds with MBNL1-CUG inh; actives 20% (n = 120); His-Menin/biotin-MLL peptide TR-FRET counterscreen; Potency, µM (top dose mostly 57.6 µM), for the others: top-dose activity, negative = inhibition, most hits filed as inhibitors
* = called active by the depositor; [ ] = dose if it differs, or a comment. Unless noted, calls follow the shape of the dose curve; as a rule, active = well fitted curve in the direction sought with a large enough effect; inconclusive = small, poorly fitted or top-dose-only effect, or another doubt; inactive = no such curve, though single readings can be large; an effect the other way counts as inactive or inconclusive.

NC(=O)C1CCN(c2nc(-c3ccc([N+](=O)[O-])cc3)cs2)CC1 was read as TSHR antag 29.
Screening CC(C)Cn1c(-c2ccccc2F)n[nH]c1=S returned TSHR antag -22, CBFb RUNX1 block 7%, MBNL1-CUG inh 11%, TSG101-PTAP inh 5%, TCR activator 0% and Integrin act MD -4%.
`Cc1cc2c(cc1Cl)N(C(=O)Nc1ccc(Oc3cccnc3C)nc1)CC2` gave TSHR antag -20.
`Cc1cc(C)cc(NC(=O)Nn2cnnc2)c1` gave TSHR antag -2, MBNL1-CUG inh inconclusive, TSG101-PTAP inh 0%, TCR activator -1% and Integrin act MD -10%.
CCCCC[C@H](O)/C=C/[C@@H]1[C@@H](C/C=C\CCCC(=O)OC)[C@@H](O)C[C@H]1O was read as TSHR antag 19, CBFb RUNX1 block 1%, TSG101-PTAP inh -1%, TCR activator 1%, MBNL1 TRFRET inconclusive, MBNL1 AlphaScrn 10µM* and MBNL1 HTRF CS 2%.
`O=C1c2cccc3c([N+](=O)[O-])ccc(c23)C(=O)N1c1ccccn1` gave TSHR antag 58, CBFb RUNX1 block -5%, MBNL1-CUG inh inconclusive, TSG101-PTAP inh 1%, TCR activator 6% and Integrin act MD -3%.
Screening CCCCC/C=C\C\C=C/C=C/C=C/[C@@H](SC[C@H](NC(=O)CC[C@H](N)C(=O)O)C(=O)NCC(=O)O)[C@@H](O)CCCC(=O)O returned CBFb RUNX1 block 9%.
`C/C(CCN1CCc2nc(-c3ccccc3)c(-c3ccccc3)cc2C1)=N\O[C@@H](C)CN1CCCCc2nc(C)c(C)cc21` gave CBFb RUNX1 block 10%[13.1 µM].
Cc1cc(Nc2ccccc2)nc(NCc2ccccc2)n1 was read as TSHR antag 2, CBFb RUNX1 block -5%, MBNL1-CUG inh 40µM*, TSG101-PTAP inh -5%, TCR activator -4%[46.1 µM], Integrin act MD -51%, MBNL1 TRFRET inconclusive, MBNL1 AlphaScrn 3.7µM* and MBNL1 HTRF CS -12%.
For COC(=O)Nc1csc2c1NC(=O)CCCC2 the results were TSHR antag -4, CBFb RUNX1 block -4%, TSG101-PTAP inh -6%, TCR activator -4%, Integrin act MD -4%, MBNL1 TRFRET 26µM*, MBNL1 AlphaScrn 10µM* and MBNL1 HTRF CS -13%.
Screening NCCCC(N)CC(=O)NCC1NC(=O)C(CO)NC(=O)C(N)CNC(=O)C(C2CCN=C(N)N2)NC(=O)/C(=C/NC(N)=O)NC1=O (stereo unspecified) returned MBNL1 TRFRET -1% and MBNL1 AlphaScrn -7%.
CC[C@H](C)[C@@H](NC(=O)O[C@@H]1C(=O)c2ccc(OC)cc2O[C@H]1c1cccc(C(F)(F)F)c1)C(=O)OC was read as CBFb RUNX1 block -14%.
For CS(=O)(=O)N(Cc1ccc(Cl)cc1)c1ccc(C(=O)N2CCN(c3ccccc3)CC2)cc1 the results were TSHR antag -1, CBFb RUNX1 block -9%, MBNL1-CUG inh 2%, TSG101-PTAP inh -9%, TCR activator -61% and Integrin act MD -8%.
For Cc1ccc(NC(=O)Nn2cnnc2)cc1Cl the results were TSHR antag 10, MBNL1-CUG inh 40µM*, TSG101-PTAP inh -4%, TCR activator -3%, Integrin act MD inconclusive, MBNL1 TRFRET 26µM*, MBNL1 AlphaScrn -1% and MBNL1 HTRF CS inconclusive.
`O=C(Nc1ccccc1F)c1ccc(O)c2ncccc12` gave TSHR antag -7.
Screening CC(C)OC(=O)CSc1nnc(-c2cnccn2)n1C returned TSHR antag 20, CBFb RUNX1 block -2%, MBNL1-CUG inh 40µM*, TSG101-PTAP inh 1%, TCR activator 1%[46.1 µM], Integrin act MD -9%, MBNL1 TRFRET inconclusive, MBNL1 AlphaScrn -10% and MBNL1 HTRF CS 0%.
`C=C(CCC12O[C@H](C(=O)O)[C@@](O)(C(=O)O)[C@](C(=O)O)(O1)[C@H](OC(=O)/C=C/[C@@H](C)C[C@@H](C)CC)[C@H]2O)[C@@H](OC(C)=O)[C@H](C)Cc1ccccc1` gave CBFb RUNX1 block 14%.
Screening CCN1C(=O)[C@H]2[C@H]3[C@H](O)[C@H](O)C/C(=N/O[C@@H]4O[C@H](COC(C)=O)[C@@H](OC(C)=O)[C@H](OC(C)=O)[C@H]4OC(C)=O)[C@@H]3CC[C@@H]2C1=O returned CBFb RUNX1 block 1%[13.1 µM].
